In PubChem BioAssay AID1852 (Sanford-Burnham Center for Chemical Genomics, 2009):
The campaign covered roughly 2,500 compounds. About 1,100 (44%) were called active. So high a share suggests a set chosen from earlier hits. Some of the results follow. A number with no mark means an inactive call.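 How the source made its calls: active means inhibition above 50% at 4 µM in the single-point screen; inactive means inhibition of 50% or less.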

Experiment: blockers of TNF-a NF-kB luciferase induction – cell-based, HEK293T NF-kB-Luc, luminescence, selectivity assay for NOD1/NOD2 signaling inhibitor project, primary screen (AID 1852)
Settings: TNF-a induced, 14 h, at 4 µM, active compounds read high

SMILES | inhibition
Cc1ccc2oc(Nc3nc(-c4ccccc4)cc(=O)[nH]3)nc2c1 | 93% (active)
CC(C)(C)OC(=O)N[C@@H](Cc1ccccc1)c1nnc(S(=O)(=O)Cc2cccc(F)c2)o1 | -10.8%
COc1ccc(Cl)cc1NC(=O)CSc1nnc(Cc2cccn2C)n1-c1ccc(F)cc1 | 35.1%
CCNC(=O)/C(C#N)=C/c1c(N2CCN(c3ccc(OC)cc3)CC2)nc2c(C)cccn2c1=O | 15.3%
CC(=O)Oc1c(C)cc(Cl)cc1C(=O)Nc1ccc([N+](=O)[O-])cc1Cl | 98.1% (active)
CC(C)CCNC(=O)c1cc(-c2ccncc2)nc2ccc(S(=O)(=O)N3CCOCC3)cc12 | 28.7%
O=C(N/N=C/c1cccs1)c1n[nH]c2c1CCCC2 | 1.7%
COc1ccc(CS(=O)/C(Cl)=C(/Cl)C(=O)Nc2ccc(OC)nc2)cc1 (centres undefined) | 101% (active)
CC(C)(C)C1C/C(=C/c2ccccn2)C(=O)/C(=C/c2ccccn2)C1 (centres undefined) | 103% (active)
CCc1c(C)sc2nc(C(C)C)nc(SCC(=O)N3CCc4ccccc4C3)c12 | 53.6% (active)
CCOc1ccc(CCNC(=O)c2ccc3c(=O)[nH]c4c(C(=O)NC(C)C)sc(=S)n4c3c2)cc1 | 50.9% (active)
Cc1ccc(S(=O)(=O)CC#CCOC(=O)c2ccc([N+](=O)[O-])cc2)cc1 | 91.4% (active)
COc1ccc(OC)c(Nc2c3ccccc3nc3ccccc23)c1 | 20.8%
CC(/C=C/c1ccccc1)=N/NC(=O)c1cc([N+](=O)[O-])cc([N+](=O)[O-])c1 | 102% (active)
Cc1cc(C)c(S(=O)(=O)/N=C2/C=C(Sc3ncn[nH]3)C(=O)c3ccccc32)cc1C | 75.1% (active)
Cn1c(=NC(=O)CCl)sc2ccccc21 | 37.1%
CCn1nc(C)c(C(=O)Nc2cc(Oc3cc(C)cc(C)c3)cc([N+](=O)[O-])c2)c1C | 24.6%
Cc1ccc(C)c(NC(=O)c2ccccc2NS(=O)(=O)c2cc([N+](=O)[O-])ccc2C)c1 | 75.8% (active)
O=C(CCl)N1c2ccccc2SCC1c1ccccc1 (centres undefined) | 32.2%
O=C(Nc1cc(Cl)ccc1-n1cncn1)c1ccc([N+](=O)[O-])s1 | 34.3%
CC1CC(C)C[N+](=C2C=C(N3CCCC3)CC(C)(C)C2)C1 (centres undefined) | 49.7%
COc1ccc(N(Cc2cc3cc(OC)ccc3[nH]c2=O)S(=O)(=O)c2ccc(NC(C)=O)cc2)cc1 | 16.3%

SMILES | inhibition
CN(C1=C(NC(=O)c2ccc(Cl)cc2)C(=O)c2ccccc2C1=O)c1ccccc1 | 21.3%
O=C(CN1C(=O)c2cccnc2Oc2ccc(Cl)cc21)NC1CCCCCC1 | 25.9%
Cc1ccc(S(=O)(=O)Nc2cccc3cccnc23)c([N+](=O)[O-])c1 | 103% (active)
O=C(NC1CCCCC1)c1sc(=S)n2c1[nH]c(=O)c1ccccc12 | 85.3% (active)
COc1ccc(/C=C/C(=O)c2c(C)cc(C)[nH]c2=O)c2ccccc12 | 20.8%
O=C(Nc1nnc(-c2cccs2)o1)c1cccc(C(F)(F)F)c1 | 100% (active)
CCCCN(C)S(=O)(=O)c1ccc(C(=O)Nc2nnc(-c3cccs3)o2)cc1 | 55.8% (active)
O=c1c(-c2ccc(Cl)cc2)coc2c(CN3CCCCC3)c(O)ccc12 | 37.4%
COc1ccc(-c2cn(-c3ccc(C)cc3C)c(=S)[nH]2)cc1OC | 18.3%
COc1cc(C(=O)NCCOc2cc(C)ccc2C(C)C)cc(OC)c1OC | 52.4% (active)
NC(=O)c1c(NC(=O)c2ccc([N+](=O)[O-])o2)sc2c1CCCC2 | -24.9%
O=S(=O)(Nc1nc2ccccc2[nH]1)c1ccccc1 | 34.8%
COc1cccc(OCCOc2ccc(/C=C3\C(=N)N4N=C(S(C)(=O)=O)SC4=NC3=O)cc2OC)c1 | -57.6%
Cc1ccc(C(=O)N/N=C/c2c(O)ccc3ccccc23)cn1 | 73.2% (active)
COc1ccc(-n2c(Cc3cccn3C)nnc2SCC(=O)Nc2cccc(Cl)c2)cc1 | 14.7%
CCN(CC)S(=O)(=O)c1cccc(NC(=O)Nc2cccc(C(F)(F)F)c2)c1 | 69% (active)
Cc1ccccc1-c1nc(CSc2nc3c(c(=O)[nH]2)CCC3)c(C)o1 | 59.5% (active)
CN(C)c1ccc(C(=O)Nc2nnc(-c3ccc(Cl)cc3)o2)cc1 | 106% (active)
CCN(c1ccc(C)cc1)S(=O)(=O)c1nnc(NC(=O)c2ccco2)s1 | 10.4%
CSC(=S)N/N=C/c1ccc(Br)cc1 | 3.9%
CC1Sc2ccc(S(=O)(=O)N3CCC(C(=O)Nc4ccc(Cl)cc4)CC3)cc2NC1=O (centres undefined) | 44%
CCCCCCCCCCn1c2c(c(=N)c3c1CCC3)CCC2 | 78.4% (active)
